Giardia killer: Giardia lamblia killing | Giardia lamblia trophozoite viability | activity change, % at 7.66 µM, hits read low | 0.15% of 340,000 active | AID 540267; in the data active = activity change below about -80%; inconclusive = between about -30% and that limit;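 also: parasites exposed to compound for two days anaerobically before the ATP read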
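Luminescent ATP signal served as the viability read-out, measured 15-30 min after adding ATP detection reagent to trophozoites that had been incubated with compounds for 48 hrs at 37 deg C anaerobically at 100 cells/well.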
TDP1 inh: TDP1 (human) enzyme inhibition. Potency, µM (highest dose often 130 µM), for inactives: top-dose activity change, negative = inhibition, usual class: inhibitors. Q9NUW8. recombinant TDP1, AlphaScreen DNA substrate cleavage. 0.28% of 350,000 active; also: potency is read from the fitted curve at half-maximal effect; nearly all actives have a fitted effect of over 40% in size
Target sequence (Q9NUW8 whole entry, looked up): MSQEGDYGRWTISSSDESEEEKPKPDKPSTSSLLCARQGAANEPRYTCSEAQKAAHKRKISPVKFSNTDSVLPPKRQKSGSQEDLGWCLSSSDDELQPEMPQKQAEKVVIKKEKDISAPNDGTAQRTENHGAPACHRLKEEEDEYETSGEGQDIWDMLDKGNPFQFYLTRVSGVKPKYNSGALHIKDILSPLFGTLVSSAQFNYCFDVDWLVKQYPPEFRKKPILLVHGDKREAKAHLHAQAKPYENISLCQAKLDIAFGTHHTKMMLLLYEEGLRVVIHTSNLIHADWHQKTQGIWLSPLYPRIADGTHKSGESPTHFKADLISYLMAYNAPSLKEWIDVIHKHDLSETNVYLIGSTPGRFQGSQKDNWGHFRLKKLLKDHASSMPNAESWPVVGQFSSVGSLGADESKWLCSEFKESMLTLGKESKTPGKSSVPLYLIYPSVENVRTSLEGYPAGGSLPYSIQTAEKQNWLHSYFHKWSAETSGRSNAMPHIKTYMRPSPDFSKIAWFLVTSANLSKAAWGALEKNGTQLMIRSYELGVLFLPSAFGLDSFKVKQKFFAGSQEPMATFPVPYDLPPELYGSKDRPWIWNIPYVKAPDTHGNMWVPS
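E. coli-derived human Tdp1, 1 nM final. Cpd preinc 15 min RT; substrate 15 nM final, 5 min RT; AS bead mix 10 ug/ml final, 10 min RT. Signal loss = tyrosine-FITC cleavage. No-enzyme wells = max signal.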
DT40 TDP1 no CPT: qHTS for Inhibitors of human tyrosyl-DNA phosphodiesterase 1 (TDP1): qHTS in cells in absence of CPT; DT40 Tdp1-/- hTDP1 cells, no CPT, ATP luminescence, 48 h; Potency, µM (highest dose often 46.2 µM), without a hit: top-dose activity change, negative = growth inhibition, hits mostly inhibitors; 15% of 420,000 active; AID 686978, 2013; also: potency is read from the fitted curve at half-maximal effect; nearly all actives have a fitted effect of over 55% in size
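Readout: luminescence from CellTiter-Glo after 30 min in the dark at RT. Cells: DT40 Tdp1-/- with stable hTDP1, 400/well. Exposure: compounds alone, ≥48 hr, 37 °C.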
DT40 TDP1 CPT: DT40-hTDP1 cell growth loss with CPT; chicken DT40 Tdp1-/-;hTDP1 cells + 20 nM CPT, ATP luminescence, 48 h; Potency, µM (titrated, usually from 46.2 µM), without a hit: at the highest dose activity change, negative = growth inhibition, usual class: inhibitors; 12% of 420,000 active; AID 686979; also: potency is read from the fitted curve at half-maximal effect; nearly all actives have a fitted effect of over 55% in size
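Cell growth measured by CellTiter-Glo luminescence after a minimum 48 h, 37 C compound exposure with 20 nM CPT in Tdp1-knockout DT40 cells stably expressing hTDP1, seeded 400/well; qHTS titration format.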
IL-1B inflam inh: inflammasome signaling inhibition, IL-1 beta readout; THP-1 LPS/ATP IL-1B secretion, AlphaLISA, 16 h; hits give low values; activity change, % at 57.5 µM; 4.7% of 360,000 active; in the data active = activity change below about -50%; inconclusive = mostly about -30% to -49%
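THP-1 cells pretreated 1 hr with compounds (up to 57.5 uM final), then stimulated with LPS (250 ng/mL final) plus ATP (1.25 mM final); secreted IL-1B measured by AlphaLISA after 16 hr, decreased signal indicating inhibition.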
ELG1 repair inh: blocks ELG1-dependent DNA repair in HEK293T cells; AID 504467; HEK293T ELG1-luciferase reporter, luminescence, 16 h; DNA damage induced by 5-fluorouridine; 2.3% of 330,000 active; Potency, µM (series often up to 46.1 µM), for the others: at the highest dose activity change, negative = inhibition, usual class: inhibitors; also: potency is read from the fitted curve at half-maximal effect; nearly all actives have a fitted effect of over 55% in size
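5-Fluorouridine DNA damage + compound/DMSO, 2,000 cells/well, 16 h, 37 °C/5% CO2. ONE-Glo, 30 min RT, luminescence. Readout = decrease in reporter signal.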
An asterisk follows results filed as active; ? = inconclusive; / = not tested or not shown; [ ] = remark or other dose. Shown are actives, neighbours in structure and some others; about 19% of the full set was active somewhere. Unless noted, calls follow the shape of the dose curve; as a rule, active = well fitted curve in the direction sought with a large enough effect; inconclusive = small, poorly fitted or top-dose-only effect, or another doubt; inactive = no such curve, though single readings can be large; an effect the other way counts as inactive or inconclusive. % is scaled to controls: 0 for no effect and ±100 for the full control effect.

SMILES	Giardia killer	TDP1 inh	DT40 TDP1 no CPT	DT40 TDP1 CPT	IL-1B inflam inh	ELG1 repair inh
CCC(=O)N1CCc2cc(S(=O)(=O)NC(Cc3ccccc3)C(=O)NCc3cccc(OC)c3)ccc21 (centres undefined)	/	2.3%	?	?	/	/
COc1cc(O)c(C(=O)/C=C/c2ccc(O)c(OC)c2)c(OC)c1	/	10µM*	?	?	/	/
CN(Cc1ccc(F)cc1)Cc1nc(-c2ccccc2)no1	-0.4	-6.7%	-6.2%	14.7%	0.1	21.7%
CCOc1ccc(N(CC(=O)NCCSCc2ccc(C)cc2)S(C)(=O)=O)cc1	-8.4	2.3%	?	2.5%	-1.9	-11.2%
CSCC[C@H](NC(=O)c1ccc2c(c1)OCO2)c1nnc2ccccn12	18.6	2.1%	19.7%	-0.8%	16.8	?
CCOC(=O)C1=C(C)Nc2ccccc2N=C1NC(=O)c1ccc(Cl)c(S(=O)(=O)N2CCCC2)c1	13.4	0.0%	?	-22.1%	0.0	?
Fc1ccc2c(c1)C1OCCCC1C(c1ccccc1)N2 (centres undefined)	-2.0	/	18.4µM*	?	5.1	-23.9%
O=C(CSc1n[nH]c(-c2ccc(F)cc2)n1)NCc1ccccc1Cl	/	5.4%	?	?	/	/
CN1CCN(c2ncc3nc(CCc4ccccc4)c(=O)n(C)c3n2)CC1	/	/	?	23.1µM*	/	/
COc1ccc(C(CNC(=O)c2oc3ccccc3c2C)N2CCCCC2)cc1 (centres undefined)	/	7.0%	23.1µM*	16.4µM*	/	/
CSCC[C@H](NC(=O)[C@H]1N2C(=O)c3ccccc3C2SC1(C)C)C(=O)NCc1ccncc1 (some centres undefined)	-4.4	2.2%	8.6%	-14.5%	-2.8	1.3%
COc1ccc(OC)c(-c2csc(NC(=O)CSc3ccccc3)n2)c1	3.1	-2.4%	13µM*	?	?	-26.1%
Cc1ccc(S(=O)(=O)CC(=O)N2CCN(c3ccc([N+](=O)[O-])cc3)CC2)cc1	-29.9	5.4%	?	13µM*	-21.3	10.3µM*
CCOc1cc(C(=S)N2CCOCC2)cc(Br)c1OS(=O)(=O)c1ccccc1	-9.6	/	23.1µM*	?	-18.4	-24.6%
CCc1ccc(C2c3c(-c4ccccc4O)n[nH]c3C(=O)N2Cc2ccncc2)cc1 (centres undefined)	/	4.7%	13µM*	14.6µM*	/	/
CCOc1ccc(CCNC(=O)c2ccc(CS(=O)(=O)Cc3ccccc3Cl)o2)cc1OCC	/	11.6%	23.1µM*	16.4µM*	/	/
COc1ccc(Cn2c(=O)[nH]c3cc(C(=O)N4CCN(c5ccc(C(C)=O)cc5)CC4)ccc3c2=O)cc1	?	3.8%	14.6µM*	?	26.8	?
CN1CCN(c2ccccc2NC(=O)C(Cc2ccccc2)n2cccc2)CC1 (centres undefined)	-6.9	7.8%	?	25.9µM*	-29.5	-19.6%
COC(=O)N1CCC2(CCN(Cc3cc(C(F)(F)F)cc(C(F)(F)F)c3)CC2)CC1	/	/	14.6µM*	?	/	/
Cc1ccc(N(C(=O)CNC(=O)c2ccco2)C(C(=O)NCC2CCCO2)c2ccccc2)cc1C (centres undefined)	26.7	/	20.6µM*	-29.2%	-18.4	?
CC(=NNC(=S)Nc1ccccc1)c1ccccn1	/	/	0.116µM*	0.0259µM*	?	/
CCOc1ccc(NC(=O)N(C(C)C)C2CCN(C(C)=O)CC2)cc1	/	5.2%	-7.4%	3.3%	/	/
CCCCN(C(=O)NCCCCCCNC(=O)N(CCCC)C1CCS(=O)(=O)C1)C1CCS(=O)(=O)C1 (centres undefined)	18.8	3.6%	4.4%	2.1%	10.9	7.2%
CCc1ccc(OCC(=O)Nc2ccc(-c3cc4ccccc4oc3=O)c(OC)c2)cc1	7.9	-8.2%	7.31µM*	6.51µM*	7.2	-4.7%
COc1ccc2c(-c3cnc(N4CCOCC4)nc3)c(-c3ccc(S(C)(=O)=O)cc3)sc2c1	8.8	-0.1%	14.6µM*	14.6µM*	-29.3	-6.1%
SMILES	Giardia killer	TDP1 inh	DT40 TDP1 no CPT	DT40 TDP1 CPT	IL-1B inflam inh	ELG1 repair inh
O=C(COc1ccccc1)Nc1c(C(=O)N2CCN(c3ccc(F)cc3)CC2)oc2ccccc12	/	-4.2%	?	?	/	/
O=C(Nc1ccccc1N1CCOCC1)c1ccc(Cl)nc1	0.3	5.0%	-20.7%	5.8%	29.0	12.4%
O=C(O)c1c2c(nc3ccccc13)CCCCC2	-6.6	4.6%	10.6%	-17.8%	6.3	?
CCc1cccc(NC(=O)C2CCCN(S(=O)(=O)c3cccnc3)C2)c1 (centres undefined)	20.6	4.2%	14.6µM*	?	8.1	-3.9%
CC(CCN1CCN=C1Nc1ccccc1)c1ccccc1 (centres undefined)	-0.4	/	?	?	-5.7	0.6%
CCOC(=O)C1=C(Nc2ccc(OC)cc2)C(N)=NC1=N	/	/	1.3µM*	3.66µM*	58.9	/
CCN(CC)C(=O)CSc1nc2sc3c(c2c(=O)n1CCOC)CCC3	-6.1	/	-24.6%	9.8%	6.1	?
CN1CCN(c2ccccc2NC(=O)Cc2ccc(Cl)cc2)CC1	19.2	3.5%	-18.3%	-17.8%	-28.5	-27.5%
Cc1sc2ncn(CC(=O)N3CCN(c4ccc(F)cc4)CC3)c(=O)c2c1S(=O)(=O)N1CCOCC1	7.4	6.4%	?	-10.3%	-12.2	?
CN(C)c1ccc(C2C=C(c3ccccc3)Nc3nnnn32)cc1 (centres undefined)	/	/	18.4µM*	?	/	/
Cc1cc(C)nc(SC(C)CNS(=O)(=O)c2ccccc2)n1 (centres undefined)	-16.8	-2.7%	10.1%	3.9%	0.0	11.1%
COc1cc(SC)ccc1C(=O)NCCNC(=O)c1nonc1N	-8.2	/	-29.4%	-18.9%	-11.1	16.0%
CC(=O)OC1CC2C(C)(C)C(O)CC[C@@]2(C)C2CC[C@@]3(C)C(c4ccoc4)OC(=O)C4O[C@@]43[C@]12C (some centres undefined)	/	18.8%[56.1 µM]	18.4µM*	?	/	/
COc1ccccc1CN1C[C@@H]2C[C@@H](c3ccc(C)cc3)N3CCC[C@@]23C1=O	29.9	0.0%	?	-22.7%	-28.0	2.5%
Cc1ccc(S(=O)(=O)N2CCN(C(=O)CSC(=S)N3CCCC3)CC2)c(C)c1	5.4	0.2%[56.1 µM]	3.26µM*	5.17µM*	5.5	?
CC1=C(C(=O)Nc2ccccc2)C(c2ccc(O)cc2)n2nc(SCc3ccccc3)nc2N1 (centres undefined)	/	5.9%	-29.1%	-16.6%	/	/
CC1(C)Cc2c(c(N3CCOCC3)nc3sc4c(NCC5CCCO5)nnnc4c23)CS1 (centres undefined)	-1.0	-10.3%	?	-27.3%	16.0	?
CCN(CC)c1ccc(NC(=O)c2cc3c(=O)n4cccc(C)c4nc3n2C)c(C)c1	/	1.3%	?	-22.3%	/	/

Screens: PubChem BioAssay, National Center for Advancing Translational Sciences (NCATS)
